Source: the supplement of paper PMC8728848
The sample as a whole holds a higher share of the strongest signals than the screen did.

Tests used:
Assay in all cases: glycan array binding signal (z-score within array); higher = stronger binding
Conditions in all cases: glycan notation: IUPAC condensed, linker removed
GalNAc(a1-3)GalNAc = target: GalNAc(a1-3)GalNAc
Procedure, shortened: (§1)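 Glycan array data were curated from 3228 arrays in the Consortium for Functional Glycomics database and kept only where the protein sequence was available. Glycan names were converted to IUPAC-condensed notation, and columns mapping to the same glycan were averaged. The binding signal is a within-array Z-score, averaged across arrays of the same protein sequence at different concentrations or buffers and across linkers. Negative Z-scores can be read as non-binding.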

[1] = target: GalNAc(b1-4)GlcNAc(b1-2)Man(a1-3)[GalNAc(b1-4)GlcNAc(b1-2)Man(a1-6)]Man(b1-4)GlcNAc(b1-4)GlcNAc
Procedure, shortened: as §1

[2] = target: GalNAc(b1-4)GlcNAc(b1-3)GalNAc(b1-4)GlcNAc
Procedure, shortened: as §1

GlcA(b1-6)Gal = target: GlcA(b1-6)Gal
Procedure, shortened: as §1

[3] = target: GlcNAc(a1-4)Gal(b1-4)GlcNAc
Procedure, shortened: as §1

[4] = target: GlcNAc(b1-3)Gal(b1-4)GlcNAc
Procedure, shortened: as §1

[5] = target: GlcNAc(b1-3)Gal(b1-4)GlcNAc(b1-6)[Gal(b1-3)]GalNAc
Procedure, shortened: as §1

[6] = target: GlcNAc(b1-3)Gal(b1-4)GlcNAc(b1-6)[GlcNAc(b1-3)Gal(b1-3)]GalNAc
Procedure, shortened: as §1

[7] = target: GlcNAc(b1-3)Gal(b1-4)GlcNAc(b1-6)[GlcNAc(b1-3)]Gal(b1-4)GlcNAc
Procedure, shortened: as §1

[8] = target: Kdn(a2-3)Gal(b1-4)[Fuc(a1-3)]GlcNAc
Procedure, shortened: as §1

[9] = target: Neu5Ac(a2-3)Gal(b1-4)GlcNAc(b1-2)Man(a1-3)[Neu5Ac(a2-3)Gal(b1-4)GlcNAc(b1-2)Man(a1-6)]Man(b1-4)GlcNAc(b1-4)GlcNAc
Procedure, shortened: as §1

[10] = target: Neu5Ac(a2-3)Gal(b1-4)GlcNAc(b1-3)Gal(b1-3)GlcNAc
Procedure, shortened: as §1

[11] = target: Neu5Ac(a2-3)Gal(b1-4)GlcNAc(b1-3)Gal(b1-4)GlcNAc(b1-3)GalNAc
Procedure, shortened: as §1

[12] = target: Neu5Ac(a2-3)Gal(b1-4)GlcNAc(b1-3)Gal(b1-4)GlcNAc(b1-6)[Gal(b1-3)]GalNAc
Procedure, shortened: as §1

[13] = target: Neu5Ac(a2-6)Gal(b1-4)GlcNAc(b1-2)Man(a1-3)Man(b1-4)GlcNAc(b1-4)GlcNAc
Procedure, shortened: as §1

[14] = target: Neu5Ac(a2-6)Gal(b1-4)GlcNAc(b1-2)Man(a1-3)[Man(a1-6)]Man(b1-4)GlcNAc(b1-4)GlcNAc
Procedure, shortened: as §1

[15] = target: Neu5Ac(a2-6)Gal(b1-4)GlcNAc(b1-2)Man(a1-6)[Man(a1-3)]Man(b1-4)GlcNAc(b1-4)GlcNAc
Procedure, shortened: as §1

[16] = target: Neu5Ac(a2-6)Gal(b1-4)GlcNAc(b1-3)[Neu5Ac(a2-6)Gal(b1-4)GlcNAc(b1-6)]GalNAc
Procedure, shortened: as §1

[17] = target: Neu5Ac(a2-6)GlcNAc(b1-4)GlcNAc(b1-4)GlcNAc
Procedure, shortened: as §1

[18] = target: Neu5Ac(a2-8)Neu5Ac(a2-3)Gal(b1-3)GalNAc(b1-4)[Neu5Ac(a2-3)]Gal(b1-4)Glc
Procedure, shortened: as §1

[19] = target: Neu5Ac(a2-8)Neu5Ac(a2-8)Neu5Ac(a2-8)Neu5Ac(a2-3)[GalNAc(b1-4)]Gal(b1-4)Glc
Procedure, shortened: as §1

[20] = target: Neu5Gc(b2-6)Gal(b1-4)GlcNAc
Procedure, shortened: as §1

B1: CFEM-PPm (Pichia pastoris), F2QPV1 (protein)
chain: AVATPPACLLACAAEVVKESSDCDALNNIQCICENEGSAIHACLESTCPDGLSSTALQSFEDVCE
With B1 the “glycan array binding signal (z-score)” value (GalNAc(a1-3)GalNAc) was -0.194, the “glycan array binding signal (z-score)” value [1] was 0.149 and the “glycan array binding signal (z-score)” value [2] was -0.226. For the same binder, the “glycan array binding signal (z-score)” value (GlcA(b1-6)Gal) was 2.41, the “glycan array binding signal (z-score)” value [3] was -0.205 and the “glycan array binding signal (z-score)” value [4] was 0.308. For the same binder, the “glycan array binding signal (z-score)” value [5] was 0.543, the “glycan array binding signal (z-score)” value [6] was -0.173 and the “glycan array binding signal (z-score)” value [7] was -0.353. The “glycan array binding signal (z-score)” value [8] was 0.034, the “glycan array binding signal (z-score)” value [9] was -0.218 and the “glycan array binding signal (z-score)” value [10] was -0.197. The “glycan array binding signal (z-score)” value [11] was -0.282, the “glycan array binding signal (z-score)” value [12] was 0.598 and the “glycan array binding signal (z-score)” value [13] was -0.215. For the same binder, the “glycan array binding signal (z-score)” value [14] was -0.253, the “glycan array binding signal (z-score)” value [15] was -0.345 and the “glycan array binding signal (z-score)” value [16] was 0.043. For the same binder, the “glycan array binding signal (z-score)” value [17] was -0.354, the “glycan array binding signal (z-score)” value [18] was 0.442 and the “glycan array binding signal (z-score)” value [19] was -0.319. The “glycan array binding signal (z-score)” value [20] was -0.034.
